hcDAF12 agonist: H. contortus DAF-12 nuclear receptor activators, primary screen, cell-based, luminescence, HEK293, lit1-tk-luc reporter; HEK293 hcDAF-12 lit1-tk-luc reporter; 0% DMSO, 100% Δ7-dafachronic acid; AID 652067, 2013; actives 1.4% (n = 370,000); activation, % at 6.8 µM;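 active = activation above the mean of all tested compounds plus 3 SD, cut at about 5.5% in these data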;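 note: 100% = response to 3 µM Δ7-dafachronic acid high control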
DAX1 inh-1: DAX1 (NR0B1) inhibitors, primary screen, cell-based, HEK293, Gal4-DAX1, luciferase luminescence; Nuclear receptor subfamily 0 group B member 1 (Homo sapiens), P51843; HEK293 Gal4-DAX1 luciferase reporter; inhibition, % at 6.75 µM; actives 0.99% (n = 340,000);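 active = inhibition above the mean over all tested compounds plus 3 SD, cut at about 4.2% in these data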;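 note: 0% = DAX1-transfected cells with DMSO and 100% = empty-vector control cells with DMSO; inhibition shows as a rise in luminescence from relieved DAX1 repression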
DAX1 inh-2: DAX1 (NR0B1) inhibitors on StAR promoter, primary screen, cell-based, luminescence, SF-1 (NR5A1), full-length DAX-1 | actives 1.1% (n = 370,000) | inhibition, % at 6.8 µM | HEK293T StAR-luciferase reporter, SF-1/DAX-1 repression relief | AID 652010, 2013;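 active = inhibition above the mean over all tested compounds plus 3 SD, cut at about 3.6% in these data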;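 note: 0% = DAX-1 cells with DMSO and 100% = cells lacking DAX-1 with DMSO; higher inhibition means more luminescence from relief of DAX-1 repression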
AHR act: AHR activators, primary screen, cell-based, luminescence, luciferase reporter, human. AID 2796, 2010. AHR-responsive luciferase reporter cells. Aryl hydrocarbon receptor (Homo sapiens), P35869. actives 2.5% (n = 320,000). activation, % at 5 µM; in the data active = activation above about 47%;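 note: 0% = vehicle wells and 100% = reference agonist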
Target sequence (P35869 whole entry, looked up): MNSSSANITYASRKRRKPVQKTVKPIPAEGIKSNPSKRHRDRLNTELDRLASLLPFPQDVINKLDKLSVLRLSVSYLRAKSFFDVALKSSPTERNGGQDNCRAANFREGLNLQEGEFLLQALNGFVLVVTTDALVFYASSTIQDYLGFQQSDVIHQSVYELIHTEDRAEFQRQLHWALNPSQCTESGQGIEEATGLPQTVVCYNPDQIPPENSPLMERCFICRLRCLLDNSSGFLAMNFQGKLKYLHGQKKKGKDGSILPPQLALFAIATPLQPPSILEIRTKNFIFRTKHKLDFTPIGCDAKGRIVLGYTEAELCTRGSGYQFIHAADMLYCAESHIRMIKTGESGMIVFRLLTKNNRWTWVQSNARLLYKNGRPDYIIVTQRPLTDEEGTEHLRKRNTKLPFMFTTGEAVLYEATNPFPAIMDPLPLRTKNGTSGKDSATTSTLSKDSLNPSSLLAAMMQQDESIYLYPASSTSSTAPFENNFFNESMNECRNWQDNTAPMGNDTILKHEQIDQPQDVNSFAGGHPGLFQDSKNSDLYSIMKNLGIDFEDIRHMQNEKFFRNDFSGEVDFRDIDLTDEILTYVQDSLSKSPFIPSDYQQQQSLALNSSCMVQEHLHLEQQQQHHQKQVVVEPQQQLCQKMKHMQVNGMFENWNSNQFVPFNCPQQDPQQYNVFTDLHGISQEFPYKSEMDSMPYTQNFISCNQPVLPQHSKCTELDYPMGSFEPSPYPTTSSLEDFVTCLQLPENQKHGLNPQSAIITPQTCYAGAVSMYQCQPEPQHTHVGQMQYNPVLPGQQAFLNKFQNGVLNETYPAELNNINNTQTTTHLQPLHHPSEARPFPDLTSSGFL
hgDAF12 agonist: H. glycines DAF-12 receptor agonists, primary screen, cell-based, luminescence, HEK293, GAL4 fusion, UAS-luciferase | Nuclear hormone receptor DAF-12 (Heterodera glycines), GAL4 fusion | HEK293 GAL4-hgDAF12 UAS-luciferase reporter, agonist luminescence; normalized to butyrate control | activation, % at 6.8 µM | actives 1.8% (n = 370,000);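 active = activation above a cutoff set at the mean of all screened compounds plus 3 SD, cut at about 10% in these data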;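 note: 0% = DMSO wells and 100% = sodium butyrate wells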
ssDAF12 agonist: S. stercoralis DAF-12 nuclear receptor activators, primary screen, cell-based, luminescence, HEK293, GRIP1 co-expression, lit1-tk-luc | Nuclear hormone receptor DAF-12 (Strongyloides stercoralis) | HEK293 ssDAF-12/GRIP1 lit1-tk-luc reporter; % of 3 µM dafachronic acid response | activation, % at 6.8 µM | actives 1% (n = 370,000) | AID 652126, 2013;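 active = activation above the mean over all tested compounds plus 3 SD, cut at about 0.9% in these data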;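 note: 0% = DMSO-only wells and 100% = 3 µM delta7-dafachronic acid wells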
The depositor's hits bear a star; / = no result given. Sampled rows, rich in hits. Any-hit rate of the full collection: about 5.7%.

SMILES	hcDAF12 agonist	DAX1 inh-1	DAX1 inh-2	AHR act	hgDAF12 agonist	ssDAF12 agonist
COc1ccc(C2C(C(=O)c3ccco3)=C(O)C(=O)N2CC2CCCO2)c(OC)c1 (configuration not stated)	-2.6	0.6	0.0	-1.0	1.5	-1.1
CC(=O)NCc1ccc(-c2csc(-c3cccs3)n2)cc1	2.7	-0.4	0.1	-4.7	12.4*	-0.8
COC(=O)c1ccc(C)c(NC(=O)CCn2[nH]c(=O)ccc2=O)c1	0.7	-0.1	0.1	0.4	-3.6	-0.3
O=C(Nc1cccnc1Cl)c1ccc(Cl)cc1	1.3	2.3	0.7	7.1	12.4*	-0.4
CCCc1cc(C(=O)Nc2ccc(F)c(Cl)c2)no1	2.1	0.1	0.5	-6.6	4.0	-0.8
CCOc1ccccc1NC(=O)COC(=O)c1cc[n+]([O-])cc1	-1.1	5.4*	-0.1	12.7	-2.2	0.0
CS(=O)(=O)Nc1cccc(C2=NN(S(C)(=O)=O)C(c3ccc4c(c3)OCO4)C2)c1 (configuration not stated)	3.4	2.1	1.2	5.7	7.6	-0.8
O=C1Nc2ccccc2OC1CC(=O)N1CCN(c2cccc(C(F)(F)F)c2)CC1 (configuration not stated)	-0.3	0.2	-0.1	3.2	-1.6	-1.5
CSc1ccccc1C(=O)Nc1nc2ccccc2[nH]1	5.6	1.1	3.8*	68.2*	9.9	0.0
COc1ccccc1N(C(=O)c1snc(C(N)=O)c1N)C(C(=O)NC1CCCC1)c1ccc(N(C)C)cc1 (configuration not stated)	-2.4	1.9	0.8	0.1	1.0	-0.3
CC1=C(C(=O)N(C)C)CC(CC(=O)NCCc2ccccn2)C(=O)N1Cc1ccccc1 (configuration not stated)	-2.3	0.5	0.1	/	0.5	-0.6
O=C(CSc1nnc2ccc(-c3ccccn3)nn12)N1CCCC1	-0.8	0.1	-0.5	/	-3.8	-0.9
O=C1C=C(N2CCOCC2)C2(CCCCC2)O1	-0.5	5.2*	-0.6	-1.7	4.3	-0.4
CCN(CC(=O)Nc1ccc(NC(C)=O)cc1)C(=O)c1cccc(-n2cccc2)c1	/	0.1	/	-1.9	/	/
COc1ccc(-c2nc3cc(C)c(Br)c(C)n3c2CC2CCCCC2)cc1OC	0.5	/	2.0	/	-0.2	0.7
C/C(=N\NC=O)c1ccncc1	-0.3	5.0*	-0.5	1.5	1.4	-0.7
O=C(NCCO)/C(=C/c1ccc2c(c1)OCO2)NC(=O)c1ccc(Br)cc1	-1.0	4.5*	-0.4	4.6	0.5	-0.8
Cc1[nH]c(C)c(S(=O)(=O)NCCc2ccccc2)c1C(=O)N1CCCCC1	-0.7	0.6	-0.9	2.4	1.0	-0.7
O=C(NCc1ccc(Cl)cc1)C(=O)NCC1OCCN1C(=O)c1cccs1 (configuration not stated)	6.2*	0.6	0.1	-2.8	0.0	-1.2
COC(=O)N/N=C(\C)c1ccco1	-0.3	/	-0.3	1.0	-2.6	0.8
O=C(Cc1c[nH]c2ccccc12)N1CCc2ccccc21	3.0	0.8	-0.4	74.6*	7.7	-0.2
COc1ccc(-c2cc(-c3nnc(SCC(=O)Nc4ccc(-c5nc6ccc(C)cc6s5)cc4)n3N)[nH]n2)cc1	3.3	/	1.3	/	12.9*	-0.3
O=C(Oc1ccc2c(-c3ccccc3)cc(=O)oc2c1)c1cccs1	-0.5	4.4*	0.1	-2.2	6.1	-1.8
O=C(CSc1nnc(-c2ccncc2)n1-c1ccccc1)Nc1ccc2c(c1)OCCO2	-0.5	/	-0.2	/	-4.2	-1.2
COc1ccc(NC(=O)OC(C)C)cc1	4.0	1.4	1.8	6.0	11.1*	-0.4
O=C1Nc2ccc3sc4ccccc4c3c2C1=O	-1.0	/	-0.1	0.9	-2.3	-1.7
C=CCN1C[C@@H](COCc2ccccc2)OCCS1(=O)=O	0.3	/	0.9	/	-0.6	-0.3
CCCCOC(=O)Nc1nnc(/C=C/c2ccc(OC)cc2)s1	-2.3	1.3	0.1	9.7	1.8	-0.1
